The supplement of paper PMC10849652
Targets with a hit are over-represented here; the source holds about 8,800 in all. About 0.5% of all pairs of compound and target were hits. Values without a mark were called inactive.

Legend:
Test in all cases: log2 fold change, soluble protein after heating vs DMSO (PISA); higher = thermal stabilisation; K562 lysate, 10 uM; active = over 0.2 and 3.5 SD of the protein, either way, in both replicates (recomputed)
[1] = compound: CCCS(=O)(=O)Nc1ccc(F)c(C(=O)c2c[nH]c3ncc(Cl)cc23)c1F
Outline: (§1)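 A 30 min treatment with 10 μM compound was applied to crude K562 extract at 1 mg/mL protein in PBS pH 7.4 with 1 mM MgCl2. Heating for 3 min spanned 48°C-58°C, after which aliquots were pooled, adjusted to 0.5% NP-40 at 4°C and spun at 21,000xg for 90 min. TMTpro 16plex LC-MS/MS of the supernatant, with channel sums equalised, gave values recorded as log-two fold change in thermal stability against solvent controls, from duplicates.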

[2] = compound: CCN(CCCOc1ccc2c(Nc3cc(CC(=O)Nc4cccc(F)c4)[nH]n3)ncnc2c1)CCOP(=O)(O)O [barasertib]
Outline: as §1

[3] = compound: CC[C@@H]1C(=O)N(C)c2cnc(Nc3ccc(C(=O)N[C@H]4CC[C@H](N5CCN(CC6CC6)CC5)CC4)cc3OC)nc2N1C(C)C [volasertib]
Outline: as §1

[4] = compound: CCn1c(C(=O)N(C2CC2)C2CC2)cc2c3c(ncn3C)c(Nc3cc(C)n(C)n3)nc21
Outline: as §1

[5] = compound: CCn1cc(-c2ccnc3[nH]c(-c4cccc(CN(C)C)c4)cc23)c(-c2ccc(NC(=O)N(C)C)cc2)n1
Outline: as §1

[6] = compound: CN1CCC(CNc2ccc3ncc(-c4cccc(OC(F)(F)F)c4)n3n2)CC1
Outline: as §1

[7] = compound: CN1CCN(CCOc2cc(OC3CCOCC3)c3c(Nc4c(Cl)ccc5c4OCO5)ncnc3c2)CC1 [saracatinib]
Outline: as §1

[8] = compound: CN1CCN(c2nc(C3=C(c4c[nH]c5ccccc45)C(=O)NC3=O)c3ccccc3n2)CC1 [sotrastaurin]
Outline: as §1

[9] = compound: CN1CC[C@H](c2c(O)cc(O)c3c(=O)cc(-c4ccccc4Cl)oc23)[C@H](O)C1 [alvocidib]
Outline: as §1

[10] = compound: CN1CCc2c(c3ccccc3n2Cc2ccc(C(=O)NO)cc2)C1 [Tubastatin A]
Outline: as §1

[11] = compound: CNC(=O)C1=CC=CC=C1NC2=NC(=NC=C2Cl)NC3=C(C=C(C=C3)N4CCOCC4)OC
Outline: as §1

[12] = compound: CNc1nc(-c2ccc3c(N)n[nH]c3c2)cc(N2C[C@@H](C(=O)NC3CCCCC3)CC[C@H]2C)n1
Outline: as §1

[13] = compound: COc1cc(Nc2ncc3c(n2)-c2ccc(Cl)cc2C(c2c(F)cccc2OC)=NC3)ccc1C(=O)O [alisertib]
Outline: as §1

[14] = compound: COc1cc2nc(-c3cc(F)ccc3O)nc(N[C@@H]3CNC[C@H]3C(C)(C)O)c2cc1OC
Outline: as §1

[15] = compound: COc1cc2ncnc(Nc3ccc(F)c(Cl)c3)c2cc1OCCCN1CCOCC1 [gefitinib]
Outline: as §1

[16] = compound: CCCS(=O)(=O)Nc1ccc(F)c(C(=O)c2c[nH]c3ncc(-c4ccc(Cl)cc4)cc23)c1F [vemurafenib]
Outline: as §1

[17] = compound: CC[C@@H]1C(=O)N(C)c2cnc(Nc3ccc(C(=O)NC4CCN(C)CC4)cc3OC)nc2N1C1CCCC1
Outline: as §1

[18] = compound: CNC(=O)c1ccc(Nc2ncc(C(F)(F)F)c(NCc3nccnc3N(C)S(C)(=O)=O)n2)cc1 [defactinib]
Outline: as §1

[19] = compound: COC(=O)N[C@@H](C)CNc1nccc(-c2cn(C(C)C)nc2-c2cc(Cl)cc(NS(C)(=O)=O)c2F)n1 [encorafenib]
Outline: as §1

[20] = compound: COC(=O)[C@H](CCSC)NC(=O)C1=C(C=C(C=C1)NC[C@H](CS)N)C2=CC=CC=C2
Outline: as §1

Sequence of UniProt Q9H079 (Q9H079 whole entry, looked up): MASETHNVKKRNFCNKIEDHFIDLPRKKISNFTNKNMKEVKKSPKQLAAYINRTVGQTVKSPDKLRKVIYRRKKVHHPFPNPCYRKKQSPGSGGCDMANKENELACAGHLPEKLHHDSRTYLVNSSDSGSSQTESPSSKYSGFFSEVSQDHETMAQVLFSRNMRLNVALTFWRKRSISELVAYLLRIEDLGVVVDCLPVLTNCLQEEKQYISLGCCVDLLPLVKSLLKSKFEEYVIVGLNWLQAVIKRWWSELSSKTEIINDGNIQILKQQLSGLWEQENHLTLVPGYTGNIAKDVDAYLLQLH
Sequence of UniProt P28161 (P28161 whole entry, looked up): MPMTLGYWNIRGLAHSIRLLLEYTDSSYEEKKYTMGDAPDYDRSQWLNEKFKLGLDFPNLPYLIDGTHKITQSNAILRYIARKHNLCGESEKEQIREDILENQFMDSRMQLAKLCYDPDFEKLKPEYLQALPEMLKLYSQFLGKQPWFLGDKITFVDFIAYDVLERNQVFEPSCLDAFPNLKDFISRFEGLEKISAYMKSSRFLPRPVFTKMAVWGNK
Sequence of UniProt Q14571 (Q14571 whole entry, looked up): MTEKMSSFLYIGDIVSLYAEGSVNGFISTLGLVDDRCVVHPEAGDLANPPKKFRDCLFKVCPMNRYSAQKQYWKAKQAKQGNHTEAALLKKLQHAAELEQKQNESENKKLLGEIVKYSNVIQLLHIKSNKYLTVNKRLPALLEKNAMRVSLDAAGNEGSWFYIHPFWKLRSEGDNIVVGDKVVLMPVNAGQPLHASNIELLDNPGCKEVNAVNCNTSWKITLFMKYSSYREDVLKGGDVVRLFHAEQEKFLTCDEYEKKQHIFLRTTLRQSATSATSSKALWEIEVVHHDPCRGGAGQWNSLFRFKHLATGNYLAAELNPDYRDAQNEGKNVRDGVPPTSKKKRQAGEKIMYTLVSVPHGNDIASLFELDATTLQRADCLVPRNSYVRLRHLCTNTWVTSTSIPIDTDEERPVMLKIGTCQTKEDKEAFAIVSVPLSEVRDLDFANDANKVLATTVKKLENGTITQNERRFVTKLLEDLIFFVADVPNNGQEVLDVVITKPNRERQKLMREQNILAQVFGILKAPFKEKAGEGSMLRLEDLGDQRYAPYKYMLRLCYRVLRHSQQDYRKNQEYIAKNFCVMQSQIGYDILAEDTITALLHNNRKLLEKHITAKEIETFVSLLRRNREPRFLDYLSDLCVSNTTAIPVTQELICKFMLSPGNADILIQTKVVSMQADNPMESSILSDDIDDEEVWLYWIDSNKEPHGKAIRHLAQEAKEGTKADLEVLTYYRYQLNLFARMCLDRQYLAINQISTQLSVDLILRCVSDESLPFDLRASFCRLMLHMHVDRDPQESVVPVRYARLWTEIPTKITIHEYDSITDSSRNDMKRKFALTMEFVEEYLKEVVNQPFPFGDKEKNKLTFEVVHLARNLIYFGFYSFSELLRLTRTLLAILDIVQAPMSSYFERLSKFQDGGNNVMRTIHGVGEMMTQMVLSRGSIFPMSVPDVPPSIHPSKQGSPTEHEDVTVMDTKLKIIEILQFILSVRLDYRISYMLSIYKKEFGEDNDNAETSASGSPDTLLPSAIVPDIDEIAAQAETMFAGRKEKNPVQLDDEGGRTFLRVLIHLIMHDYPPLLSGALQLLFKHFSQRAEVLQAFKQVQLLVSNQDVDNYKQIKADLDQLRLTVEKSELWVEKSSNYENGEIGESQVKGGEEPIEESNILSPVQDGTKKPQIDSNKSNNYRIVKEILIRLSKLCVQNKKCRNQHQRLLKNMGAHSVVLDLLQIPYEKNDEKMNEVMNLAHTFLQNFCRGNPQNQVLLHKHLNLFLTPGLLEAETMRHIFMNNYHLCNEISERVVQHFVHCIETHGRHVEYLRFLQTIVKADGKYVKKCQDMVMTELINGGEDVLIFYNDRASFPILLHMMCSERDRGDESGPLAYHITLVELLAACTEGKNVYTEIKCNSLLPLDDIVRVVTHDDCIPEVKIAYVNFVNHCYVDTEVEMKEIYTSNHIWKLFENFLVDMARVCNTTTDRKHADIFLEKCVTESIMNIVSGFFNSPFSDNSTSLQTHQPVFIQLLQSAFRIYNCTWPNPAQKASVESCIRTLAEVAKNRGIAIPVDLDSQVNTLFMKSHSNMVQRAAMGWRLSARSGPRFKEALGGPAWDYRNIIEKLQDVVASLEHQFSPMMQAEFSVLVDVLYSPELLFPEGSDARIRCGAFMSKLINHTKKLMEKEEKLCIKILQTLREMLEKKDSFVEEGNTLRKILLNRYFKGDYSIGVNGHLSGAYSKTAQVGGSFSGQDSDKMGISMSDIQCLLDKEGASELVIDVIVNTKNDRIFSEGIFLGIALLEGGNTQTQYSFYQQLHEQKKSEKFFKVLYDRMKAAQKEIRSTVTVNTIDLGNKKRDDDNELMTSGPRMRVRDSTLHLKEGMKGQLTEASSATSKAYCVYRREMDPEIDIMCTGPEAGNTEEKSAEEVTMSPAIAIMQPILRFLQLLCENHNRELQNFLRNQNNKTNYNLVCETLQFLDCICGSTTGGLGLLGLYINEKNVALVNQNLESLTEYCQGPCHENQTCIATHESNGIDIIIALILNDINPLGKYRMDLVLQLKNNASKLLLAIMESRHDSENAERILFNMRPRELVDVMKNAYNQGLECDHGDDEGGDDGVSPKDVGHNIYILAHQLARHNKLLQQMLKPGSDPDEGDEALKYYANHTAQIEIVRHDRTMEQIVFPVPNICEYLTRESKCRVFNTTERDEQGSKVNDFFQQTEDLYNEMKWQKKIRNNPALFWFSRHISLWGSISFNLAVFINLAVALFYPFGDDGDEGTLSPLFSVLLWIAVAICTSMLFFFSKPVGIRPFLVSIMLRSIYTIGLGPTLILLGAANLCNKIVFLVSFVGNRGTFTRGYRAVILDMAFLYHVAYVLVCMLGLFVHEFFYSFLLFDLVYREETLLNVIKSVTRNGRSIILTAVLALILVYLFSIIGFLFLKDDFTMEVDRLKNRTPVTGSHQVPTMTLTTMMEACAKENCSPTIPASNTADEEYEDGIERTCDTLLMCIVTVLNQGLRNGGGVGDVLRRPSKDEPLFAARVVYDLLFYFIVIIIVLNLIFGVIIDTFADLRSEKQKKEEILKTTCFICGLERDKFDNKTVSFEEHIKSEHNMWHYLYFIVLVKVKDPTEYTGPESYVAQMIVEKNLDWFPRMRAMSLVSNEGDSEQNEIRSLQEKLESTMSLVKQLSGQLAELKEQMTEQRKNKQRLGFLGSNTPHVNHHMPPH
Sequence of UniProt Q96EW2 (Q96EW2 whole entry, looked up): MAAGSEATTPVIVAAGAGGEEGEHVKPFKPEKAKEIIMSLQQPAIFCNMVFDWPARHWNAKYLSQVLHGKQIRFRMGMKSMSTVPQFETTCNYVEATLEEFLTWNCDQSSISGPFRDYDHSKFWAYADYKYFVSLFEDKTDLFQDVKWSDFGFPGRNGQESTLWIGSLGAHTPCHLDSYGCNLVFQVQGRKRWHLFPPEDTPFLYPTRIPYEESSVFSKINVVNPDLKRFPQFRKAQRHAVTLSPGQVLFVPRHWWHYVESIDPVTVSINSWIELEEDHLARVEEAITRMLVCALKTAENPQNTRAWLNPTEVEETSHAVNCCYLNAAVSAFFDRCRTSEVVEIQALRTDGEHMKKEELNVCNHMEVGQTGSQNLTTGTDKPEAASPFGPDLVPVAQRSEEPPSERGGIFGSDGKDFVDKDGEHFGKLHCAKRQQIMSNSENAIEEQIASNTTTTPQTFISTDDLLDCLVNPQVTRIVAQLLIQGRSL
Sequence of UniProt Q9Y573 (Q9Y573 whole entry, looked up): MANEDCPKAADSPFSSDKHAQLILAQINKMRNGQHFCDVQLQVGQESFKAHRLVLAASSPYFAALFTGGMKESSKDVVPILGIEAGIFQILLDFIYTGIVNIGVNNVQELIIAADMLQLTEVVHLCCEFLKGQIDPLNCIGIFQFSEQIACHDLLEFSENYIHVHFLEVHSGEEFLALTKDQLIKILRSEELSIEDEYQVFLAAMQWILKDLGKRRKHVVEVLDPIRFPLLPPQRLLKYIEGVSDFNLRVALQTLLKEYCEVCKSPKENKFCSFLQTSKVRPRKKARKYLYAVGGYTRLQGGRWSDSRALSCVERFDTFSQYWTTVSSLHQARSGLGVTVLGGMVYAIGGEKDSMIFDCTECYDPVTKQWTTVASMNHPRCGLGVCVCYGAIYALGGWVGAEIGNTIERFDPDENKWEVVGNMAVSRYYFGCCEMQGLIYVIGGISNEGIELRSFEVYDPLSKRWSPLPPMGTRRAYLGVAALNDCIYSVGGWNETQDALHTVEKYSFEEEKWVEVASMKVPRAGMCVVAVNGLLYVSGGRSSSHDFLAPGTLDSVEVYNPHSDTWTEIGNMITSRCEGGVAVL
Sequence of UniProt Q6ICG6 (Q6ICG6 whole entry, looked up): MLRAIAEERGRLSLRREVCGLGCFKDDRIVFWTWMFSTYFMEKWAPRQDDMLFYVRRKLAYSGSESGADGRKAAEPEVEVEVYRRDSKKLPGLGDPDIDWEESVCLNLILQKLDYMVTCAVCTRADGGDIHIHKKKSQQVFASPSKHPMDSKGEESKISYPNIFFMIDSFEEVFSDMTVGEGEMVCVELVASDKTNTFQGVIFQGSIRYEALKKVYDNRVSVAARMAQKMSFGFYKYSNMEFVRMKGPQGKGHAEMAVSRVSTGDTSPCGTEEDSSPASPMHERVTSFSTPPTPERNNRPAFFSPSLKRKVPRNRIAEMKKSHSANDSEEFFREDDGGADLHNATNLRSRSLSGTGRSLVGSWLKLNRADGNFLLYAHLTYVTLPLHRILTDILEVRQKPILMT
Sequence of UniProt Q99795 (Q99795 whole entry, looked up): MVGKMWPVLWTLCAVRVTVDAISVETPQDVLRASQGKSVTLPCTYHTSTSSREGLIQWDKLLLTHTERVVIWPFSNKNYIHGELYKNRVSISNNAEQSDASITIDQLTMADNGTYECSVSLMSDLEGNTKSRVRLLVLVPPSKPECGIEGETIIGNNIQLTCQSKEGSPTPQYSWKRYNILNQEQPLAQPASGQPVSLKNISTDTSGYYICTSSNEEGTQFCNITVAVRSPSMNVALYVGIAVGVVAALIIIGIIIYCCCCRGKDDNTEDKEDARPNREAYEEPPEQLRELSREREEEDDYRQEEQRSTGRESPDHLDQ

| Target | log2 fold change [1] | log2 fold change [2] | log2 fold change [3] | log2 fold change [4] | log2 fold change [5] | log2 fold change [6] | log2 fold change [7] | log2 fold change [8] | log2 fold change [9] | log2 fold change [10] | log2 fold change [11] | log2 fold change [12] | log2 fold change [13] | log2 fold change [14] | log2 fold change [15] | log2 fold change [16] | log2 fold change [17] | log2 fold change [18] | log2 fold change [19] | log2 fold change [20] |
| --- | --- | --- | --- | --- | --- | --- | --- | --- | --- | --- | --- | --- | --- | --- | --- | --- | --- | --- | --- | --- |
| IRS2 (UniProt Q9Y4H2) | 0.026 | -0.019 | -0.073 | 0.047 | -0.698 | 0.341 | 0.013 | -0.025 | -0.301 | -0.254 | -0.02 | 0.275 | 0.068 | 0.004 | 0.08 |  |  |  |  |  |
| GPN2 (UniProt Q9H9Y4) | 0.026 |  | -0.028 | 0.072 | 0.009 | 0.019 | 0.003 | 0.021 | -0.034 | -0.027 | -0.004 | -0.007 | 0.008 | -0.038 | -0.001 | -0.027 | -0.098 | 0.112 | 0.19 | -0.038 |
| GNB4 (UniProt Q9HAV0) | 0.089 | -0.046 | -0.036 | 0.016 | 0.001 | 0.166 | -0.165 | -0.04 | -0.114 | -0.002 | -0.091 | 0.01 | -0.168 | 0.095 | -0.364 (active) |  | -0.018 |  | -0.01 | 0.141 |
| GPA33 (UniProt Q99795) | -0.014 | -0.047 | 0.081 | -0.032 | -0.925 (active) | 0.612 (active) | -0.005 |  | -0.349 | 0.103 | -0.076 | -0.193 | 0.071 | 0.039 | 0.125 | -0.038 | -0.011 | -0.099 | 0.053 | -0.027 |
| ITPR2 (UniProt Q14571) | -0.044 |  | 0.336 | -0.222 |  |  | 0.088 |  |  | -0.03 | 0.074 | 0.239 | 0.001 | 0.234 | -0.019 |  |  |  |  |  |
| HSPA8 (UniProt E9PN89) | -0.06 | -0.041 | -0.005 | -0.114 | -0.366 | 0.32 | -0.01 | 0.308 | -0.248 | 0.066 | -0.074 | -0.075 | 0.11 | 0.013 | 0.076 |  | 0.057 |  | 0.088 | 0.035 |
| HNRNPL, A0A3B3ITJ4 | 0.087 | 0.14 | -0.072 |  |  |  |  |  |  |  |  |  |  | 0.032 |  |  |  |  |  |  |
| KATNBL1 (UniProt Q9H079) | -0.03 |  | 0.039 |  | -0.105 | 0.055 | -0.068 | -0.004 | -0.106 |  | -0.033 | 0.037 | -0.161 | 0.025 | -0.254 | -0.011 | 0.284 | -0.014 | -0.137 | -0.188 |
| HDAC3 (UniProt E7ESJ6) | 0.031 |  | -0.16 |  |  |  |  |  |  |  |  |  |  | -0.005 |  |  |  |  |  |  |
| GSTM2 (UniProt P28161) | 0.07 | 0.024 | 0.005 | -0.027 | 0.131 | -0.091 | 0.003 |  | 0.079 | 0.045 | 0.009 | -0.016 | 0.01 | -0.015 | 0.034 | -0.005 | 0.015 | 0.036 | -0.024 | 0.068 |
| GTPBP6 (UniProt O43824) |  |  |  |  | -0.062 | -0.096 | -0.166 |  | 0.046 |  |  | 0.673 |  |  |  | -0.089 | 0.32 | 0.163 | -0.076 | 0.235 |
| HSPBAP1 (UniProt Q96EW2) | 0.04 | 0.012 | 0.044 | -0.058 | -0.293 | -0.038 | -0.054 | 0.027 | -0.094 | -0.139 | 0.02 | -0.547 (active) | -0.113 | -0.104 | -0.005 |  | 0.155 |  | 0.097 | -0.154 |
| ITGB1BP2 (UniProt Q9UKP3) |  |  |  |  | -0.032 | 0.443 | 0.005 |  | -0.116 |  |  | -0.018 |  |  |  | 0.045 | -0.07 | -0.112 | -0.137 | 0.044 |
| HNRNPD (UniProt D6RF44) |  |  |  |  |  |  |  | 0.079 |  |  |  |  | -0.006 |  | -0.014 |  |  |  |  |  |
| KIAA0930 isoform 2 (UniProt Q6ICG6) | -0.009 | 0.002 | 0.14 | 0.159 | -0.078 | 0.028 | 0.098 | 0.075 | -0.067 | 0.077 |  | -0.118 | 0.073 | 0.013 | -0.063 | -0.118 | 0.162 | 0.03 | -0.089 | -0.032 |
| HNRNPM (UniProt M0QZM1) |  | 0.229 |  |  |  |  | -0.066 | -0.054 |  |  |  | 0.128 |  |  |  | -0.027 | 0.171 | 0.073 | 0.006 | -0.025 |
| GYPA, A0A2R8Y7F9 |  | 0.066 |  |  | -0.812 | 0.25 |  |  | -0.218 |  |  |  |  |  |  |  |  |  |  |  |
| HTT (UniProt P42858) |  | 0.044 |  | 0.052 | -0.039 | 0.152 | -0.033 | 0.01 | 0 | -0.195 | 0.022 | -0.043 | -0.005 |  | -0.032 | -0.083 | -0.063 | 0.048 | 0.008 | -0.003 |
| IPP (UniProt Q9Y573) | 0.056 |  | -0.162 | 0.006 | 0.057 | -0.014 | -0.035 |  | 0.001 | -0.075 | -0.07 | 0.029 |  | 0.06 |  | -0.102 | 0.169 | 0.016 | -0.138 | -0.171 |
